# Bioassay records as filed in PubChem.
# IL-1B inflam inh = inflammasome signaling inhibition, IL-1 beta readout; hit rate 4.7% among 360,000; activity change, % at 57.5 µM; THP-1 LPS/ATP IL-1B secretion, AlphaLISA, 16 h; active compounds read low; in the data active = activity change below about -50%; inconclusive = mostly about -30% to -49%
#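 THP-1 cells pretreated 1 hr with compounds (up to 57.5 uM final), then stimulated with LPS (250 ng/mL final) plus ATP (1.25 mM final); secreted IL-1B measured by AlphaLISA after 16 hr, decreased signal indicating inhibition.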
# HT1080NT lethal = kills 2HG-producing HT-1080-NT fibrosarcoma cells | hit rate 1.6% among 360,000 | HT-1080-NT fibrosarcoma viability, CellTiter-Glo ATP luminescence, 48 h | AID 686970 | Potency, µM (titrated, usually from 46.1 µM), actives largely listed as cytotoxic;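 also: NT is the 2HG producing partner of a matched IDH1 knockdown line; nearly all actives have a fitted effect of over 55% in size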
#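 Viability by CellTiter-Glo luminescence after 48 h compound exposure at 37C of HT-1080-NT cells (750/well, RPMI, 5% FBS). % activity scaled between DMSO wells and medium-only wells, then curve-fitted and categorized by curve class.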
# ELG1 DNA repair = ELG1-dependent DNA repair inhibition; hit rate 2.3% among 330,000; HEK293T ELG1-luciferase reporter, luminescence, 16 h; DNA damage induced by 5-fluorouridine; Potency, µM (top dose mostly 46.1 µM), usual class: inhibitors; also: nearly all actives have a fitted effect of over 55% in size
#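 HEK293T cells expressing luciferase-tagged ELG1 (2,000/well) received 5-Fluorouridine plus compound or DMSO for 16 hr at 37 °C. Luciferase was read by ONE-Glo luminescence after 30 min at room temperature.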
# HT1080 IDH1KD tx = kills HT-1080 cells with IDH1 knockdown | HT-1080 IDH1 knockdown viability, ATP luminescence, 48 h | Potency, µM (series often up to 46.1 µM), hits mostly cytotoxic | hit rate 2% among 360,000 | AID 686971
#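 CellTiter-Glo luminescence after 48 h compound exposure at 37 degrees C of IDH1-knockdown HT-1080 cells in 5% FBS RPMI. %Activity scaled between DMSO wells and cell-free media wells, with curves fitted and assigned curve classes.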
# TDP1 cell CPT = growth inhibition of DT40 Tdp1-/-;hTDP1 cells with camptothecin (screen for TDP1 inhibitors); AID 686979; chicken DT40 Tdp1-/-;hTDP1 cells + 20 nM CPT, ATP luminescence, 48 h; hit rate 12% among 420,000; Potency, µM (titrated, usually from 46.2 µM), hits mostly inhibitors; also: nearly all actives have a fitted effect of over 55% in size
#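 Cell growth measured by CellTiter-Glo luminescence after a minimum 48 h, 37 C compound exposure with 20 nM CPT in Tdp1-knockout DT40 cells stably expressing hTDP1, seeded 400/well; qHTS titration format.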
# DT40 TDP1 no CPT = qHTS for Inhibitors of human tyrosyl-DNA phosphodiesterase 1 (TDP1): qHTS in cells in absence of CPT | DT40 Tdp1-/- hTDP1 cells, no CPT, ATP luminescence, 48 h | Potency, µM (doses to about 46.2 µM), hits mostly inhibitors | hit rate 15% among 420,000; also: nearly all actives have a fitted effect of over 55% in size
#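 Camptothecin absent (DMSO only). Human TDP1-complemented DT40 knockout cells, 400 cells/well, 37 °C for minimum 48 hr; ATP measured via CellTiter-Glo, 30 min dark incubation, luminescence.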
# Numbers stand for hits; - = inactive; ? = inconclusive; . = no result given; ! = not confirmed by another sample; [ ] = dose if it differs, or a comment. An excerpt weighted towards active compounds, which were near 19% of everything screened. Unless noted, calls follow the shape of the dose curve; as a rule, active = well fitted curve in the direction sought with a large enough effect; inconclusive = small, poorly fitted or top-dose-only effect, or another doubt; inactive = no such curve, though single readings can be large; an effect the other way counts as inactive or inconclusive.
SMILES,IL-1B inflam inh,HT1080NT lethal,ELG1 DNA repair,HT1080 IDH1KD tx,TDP1 cell CPT,DT40 TDP1 no CPT
CCOc1ccc(CNc2ccc3c(c2)ncn3C(C)(C)C)cc1,-,-,?,-,?,21µM
C/C(=N\NC(=S)Nc1ccccc1C)C1Cc2ccccc2C(=O)O1 (stereo not given),-,-,?,-,?,6.5µM
COc1ccc(OC)c(C2N=C(N)Nc3nc4ccccc4n32)c1 (stereo not given),.,.,.,.,-,-
CCCS(=O)(=O)N1CC(=O)N(c2ccc(C)cc2C)C(C)(C(=O)NC2CCCCCC2)C1 (stereo not given),.,.,.,.,-,-
C=C1C=C(C(F)F)n2ncc(C(=O)NCc3ccc(Cl)cc3Cl)c2N1,.,.,.,.,8.91µM,15.8µM
COc1ccc(S(=O)(=O)N2CCC(C(=O)N(CC(C)C)C3CCS(=O)(=O)C3)CC2)cc1OC (stereo not given),-,-,?,-,-,-
COc1ccc(OC[C@@H](O)CNC(=O)c2cccc3c2C(=O)c2ccc(Cl)cc2S3(=O)=O)cc1,-,-,?,-,-,?
O=C(CCNC(=O)c1ccccc1Cl)Nc1cc(S(=O)(=O)N2CCOCC2)ccc1N1CCCC1,-,-,-,-,-,-
CNC(=S)NCCc1ccccc1,-,-,?,-,-,-
CC(/C=C/c1ccccc1)=N/NC(=O)c1cccc(Br)c1,-,-,-,?,?,23µM
CCc1ccc(NS(=O)(=O)c2ccc(OC)c(C)c2)cc1,-,-,-,-,?,23.1µM
O=S(=O)(c1cccc(COc2c(Cl)cccc2Cl)c1)N1CCOCC1,-,-,-,-,?,?
COc1cc(C(=O)NCc2nnc(SCC(=O)NCCc3ccccc3)o2)cc(OC)c1OC,-,-,-,-,-,-
CS(=O)(=O)c1ccc(C(=O)OCC(=O)Nc2cc(C(F)(F)F)ccc2Cl)cc1[N+](=O)[O-],.,.,.,.,11.2µM,?
COc1ccc(OC)c(NC(=O)CSc2nnc3ccc4ccccc4n23)c1,.,.,.,.,?,21µM
Nc1cnc(Nc2ccc(Br)cc2)nc1N,-,-,?,-,?,15µM
O=C1OC(Nc2nc3ccccc3s2)c2ccccc21 (stereo not given),-,-,?,-,-,-
COc1cc(-c2nc(Cn3nnc(C(=O)Nc4ccccc4)c3C)c(C)o2)cc(OC)c1OC,.,.,.,.,?,25.9µM
CCOC(=O)C1=CCN(S(=O)(=O)c2ccccc2Cl)C1c1ccccc1 (stereo not given),-,-,.,-,?,23µM
COc1ccc(-n2c(=O)c3sc4ccccc4c3n(CC(=O)NC3CCCCC3)c2=O)cc1,.,.,.,.,-,-
CCCn1c(/C=C/c2ccccc2)nc2ccccc21,-,10µM,?,10µM,?,23µM
CCOC(=O)c1ccccc1NC(=O)CSC(C)C(=O)Nc1cc(C)on1 (stereo not given),-,-,?,-,?,?
CC1=CC(=NOS(=O)(=O)c2ccc(C)cc2)CC(C)(C)C1,-,-,.,-,?,?
CC(C)CN1CC2(CCN(C(=O)c3csnn3)CC2)C1,.,.,.,.,-,-
Cn1c(/C=C/c2cccc([N+](=O)[O-])c2)c([N+](=O)[O-])c(=O)n(C)c1=O,-107,-,?,?,?,15µM
SMILES,IL-1B inflam inh,HT1080NT lethal,ELG1 DNA repair,HT1080 IDH1KD tx,TDP1 cell CPT,DT40 TDP1 no CPT
O=C(O)CCN(Cc1ccccc1)S(=O)(=O)c1ccc(Cl)cc1F,-,-,-,-,-,-
CN(C)/C=N/n1cnc2ccccc2c1=O,-,-,-,-,-,-
O=C1C(C=Nc2ccc(F)cc2)=C(O)c2ccccc21,-,-,?,-,-,-
COc1cccc2c(Cl)c(CC=C(Cl)Cl)c(C)nc12,-50,-,-,-,-,-
Cc1ccc2cc(CN(CCCO)S(=O)(=O)c3cccc4nsnc34)c(=O)[nH]c2c1,-,-,9.2µM,-,?,-
Cc1cc2nc(-c3ccc(SCC(=O)N4CCOCC4)nc3)[nH]c2cc1C,?,?,?,?,26µM,?
CCOC(=O)C1(C)Oc2ccccc2C(c2ccc(OC)cc2)=C1C(=O)OC (stereo not given),-,-,?,-,?,?
Cc1noc2ncnc(NCc3cccc(Cl)c3)c12,.,.,.,.,16µM,18µM
Oc1ccccc1-n1nc2ccc3nonc3c2n1,-,-,-,-,-,-
COc1cccc(C(C)(O)c2nc(-c3ccc(S(C)(=O)=O)cc3)cs2)c1 (stereo not given),-,-,.,-,?,18µM
COc1ccc(CCCNC(=O)C2Cc3c(-c4ccccc4)ccnc3O2)cc1 (stereo not given),-,8.2µM,.,?,6.5µM,5.8µM
CC(/C=C/c1ccccc1)=N\NC(=O)c1ccc(Br)cc1,-,-,?,-,?,?
O=C(NCCc1ccccc1)Nc1nnc([C@@H]2C[C@H](O)[C@@H](CO)O2)s1,-,-,.,?,-,-
COc1cccc(Cn2nc3c4cc(F)ccc4n(Cc4ccc(F)cc4)cc-3c2=O)c1,-,-,-,-,-,?
Cc1cccc(NS(=O)(=O)c2ccc(C)c(C(=O)NCc3ccccn3)c2)c1,-,-,-,-,-,?
NC(=O)c1csc(-c2ccncc2)n1,-,-,-,-,-,-
O=C(NC1CCCC1)C(c1ccc(F)cc1)N(Cc1ccccc1)C(=O)c1csnn1 (stereo not given),-,-,-,-,-,?
O=C1c2ccccc2C(c2nnnn2-c2ccc3c(c2)OCCO3)N1Cc1ccc2c(c1)OCO2 (stereo not given),-,-,.,-,18.4µM,16.4µM
O=C(CCN1CCCC1)c1cccs1,-,-,-,-,0.731µM,1.46µM
CCCc1c(-c2cccc(F)c2)ncn1CCc1ccccc1OC,-77.9,?,.,?,?,14.6µM
CCN1CCN(S(=O)(=O)c2ccc(Oc3ccccc3OC)cc2)CC1,-,-,?,-,-,23µM
CNC(=S)N/N=C/c1cc(C)ccc1C,-,-,-,-,?,?
CNC(=S)N/N=C/c1c(C)cccc1Cl,-,-,?,-,?,?
C[C@H](CO)N1C[C@H](C)[C@@H](CN(C)Cc2ccccn2)Oc2ncc(-c3ccccc3)cc2C1=O,-,-,.,-,-,-
CC(C)NC(=O)OC1CC2CC1[C@H]1CCCCN1C2=O (stereo not given in full),-,-,.,-,-,-
